Data: PubChem BioAssay (NCI)
This is part of a sample that, as a whole, favours compounds with a hit. Of some 79,000 tested, about 15% had one in any assay. Values without a mark were called inactive. Active and inactive are the calls of the source. Rule as the data show it: active = growth inhibition above about 70%; inactive = the rest.

Experiments:
[1] = NCI Yeast Anticancer Drug Screen. Data for the rad50 strain (AID 155);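 also: 0% = growth of vehicle-only cultures of the same strain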; details: S. cerevisiae rad50 strain growth inhibition, stronger effect = higher value
How it was run: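 Cells are treated with compound, grown, and their growth is then scored against vehicle-only cultures of the same repair-deficient yeast strain.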

[2] = NCI Yeast Anticancer Drug Screen. Data for the mec2-1 strain (AID 157); details: S. cerevisiae mec2-1 strain, stronger effect = higher value
How it was run: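 Strain: mec2-1 (DNA repair/cell cycle alteration). Compound exposure, then growth measured; inhibition expressed relative to vehicle.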

[3] = NCI Yeast Anticancer Drug Screen. Data for the sgs1 mgt1 strain (AID 161);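 also: 0% = growth of cultures given vehicle only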; details: S. cerevisiae sgs1 mgt1 strain, stronger effect = higher value
How it was run: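 Read-out: growth inhibition vs vehicle controls. Cells: mutant yeast strain deficient in DNA damage repair.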

[4] = NCI Yeast Anticancer Drug Screen. Data for the cln2 rad14 strain (AID 165);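 also: 0% = growth equal to vehicle treated cultures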; details: S. cerevisiae cln2 rad14 strain, stronger effect = higher value
How it was run: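 Compounds are applied to the cln2 rad14 yeast strain, and growth is then compared with that of vehicle-treated cultures to give inhibition.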

[5] = NCI Yeast Anticancer Drug Screen. Data for the bub3 strain (AID 167); details: S. cerevisiae bub3 mutant strain, stronger effect = higher value
How it was run: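 Part of a panel of yeast mutants defective in DNA damage repair or cell cycle regulation. Each strain is grown with compound, and inhibition is calculated relative to solvent-treated cultures.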

[6] = NCI Yeast Anticancer Drug Screen. Data for the mlh1 rad18 strain (AID 175); details: S. cerevisiae mlh1 rad18 strain growth inhibition, stronger effect = higher value
How it was run: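 Read-out is yeast growth inhibition, calculated against vehicle-only controls. The compound was applied to a strain engineered with DNA damage repair alterations.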

[7] = at 5.0 µM (retest, dose inferred, filed as 0.5)
[8] = at 50.0 µM (retest, dose inferred, filed as 5.0)

| SMILES | growth inhibition [1, 7] | growth inhibition [1, 8] | growth inhibition ([1]; at 50.0 µM) | growth inhibition [2, 7] | growth inhibition [2, 8] | growth inhibition ([2]; at 50.0 µM) | growth inhibition [3, 7] | growth inhibition [3, 8] | growth inhibition ([3]; at 50.0 µM) | growth inhibition [4, 7] | growth inhibition [4, 8] | growth inhibition ([4]; at 50.0 µM) | growth inhibition [5, 7] | growth inhibition [5, 8] | growth inhibition ([5]; at 50.0 µM) | growth inhibition [6, 7] | growth inhibition [6, 8] | growth inhibition ([6]; at 50.0 µM) |
| --- | --- | --- | --- | --- | --- | --- | --- | --- | --- | --- | --- | --- | --- | --- | --- | --- | --- | --- |
| C[C@@H](O)[C@H]1/C=C/C=C\C(=O)O[C@@H]2C[C@H]3O[C@@H]4[C@@H]5OC5(C)CCC4(COC(=O)[C@H]4O[C@]4(C)[C@@H](O)CO1)[C@]2(C)[C@]31CO1 (some centres not stated) | 26% | 95% (active) | 91.4% (active) | 24% | 87% (active) | 92.5% (active) | 44% | 96% (active) | 92% (active) | 42% | 96% (active) | 90.4% (active) | 31% | 93% (active) | 91% (active) | 28% | 97% (active) | 90.2% (active) |
| COc1cc(/C=C(\C)[N+](=O)[O-])cc(Br)c1O | 0% | 61% | 86.7% (active) | 1% | 82% (active) | 90.8% (active) | 8% | 91% (active) | 91% (active) | 3% | 43% | 53.5% | -3% | 54% | 93% (active) | 2% | 81% (active) | 98.7% (active) |
| COC1(O[C@H]2CC[C@H]3[C@@H]4CCC5=CC(=O)CC[C@]5(C)[C@H]4CC[C@]23C)CCCCC1 | 3% | -8% | 99.5% (active) | 5% | 2% | 99.5% (active) | -30% | -33% | 99.5% (active) | 1% | -4% | 99.2% (active) | 1% | -4% | 99.1% (active) | -25% | -56% | 99.4% (active) |
| O=C(O)c1ccc([Se][Se]c2ccc(C(=O)O)cc2)cc1 | 63% | 97% (active) | 89.9% (active) | 39% | 98% (active) | 92.8% (active) | 58% | 99% (active) | 93.3% (active) | 33% | 94% (active) | 91.5% (active) | 41% | 99% (active) | 91.2% (active) | 67% | 97% (active) | 91.1% (active) |
| c1cc[c]([Pb]([S]c2nc3ccccc3[nH]2)([c]2ccccc2)[c]2ccccc2)cc1 | 99% (active) | 99% (active) | 91.4% (active) | 100% (active) | 99% (active) | 92.7% (active) | 99% (active) | 99% (active) | 92.2% (active) | 99% (active) | 99% (active) | 91.8% (active) | 99% (active) | 99% (active) | 91.3% (active) | 99% (active) | 99% (active) | 90.3% (active) |
| O=[N+]([O-])/C=C/c1ccccc1Cl | 91% (active) | 98% (active) | 90.8% (active) | 99% (active) | 99% (active) | 92.8% (active) | 67% | 98% (active) | 93.3% (active) | 68% | 98% (active) | 92.2% (active) | 98% (active) | 99% (active) | 91% (active) | 99% (active) | 99% (active) | 91.2% (active) |
| N#CC(C#N)=NNc1cccc(Cl)c1Cl | 43% | 73% (active) | 90.8% (active) | 48% | 75% (active) | 92.7% (active) | 31% | 100% (active) | 93.2% (active) | 71% (active) | 100% (active) | 90.7% (active) | 25% | 100% (active) | 91.8% (active) | 41% | 66% | 90.2% (active) |
| [pH]1p2[pH]p3p1p3[pH]2.c1cc[c]([Ge]([c]2ccccc2)[c]2ccccc2)cc1.c1cc[c]([Ge]([c]2ccccc2)[c]2ccccc2)cc1.c1cc[c]([Ge]([c]2ccccc2)[c]2ccccc2)cc1 | 10% | 82% (active) | 2.35% | 20% | 74% (active) | 59.3% | 18% | 78% (active) | 4.75% | 8% | 44% | 37.8% | 9% | 66% | -1% | 19% | 71% (active) | 18.4% |
| CCC(C)c1cnc(CC(C)C)c(=O)n1O (configuration not stated) | 87% (active) | 99% (active) | 91% (active) | 26% | 99% (active) | 88.8% (active) | 75% (active) | 98% (active) | 90% (active) | 68% | 98% (active) | 86.3% (active) | 59% | 98% (active) | 90.7% (active) | 73% (active) | 99% (active) | 89.6% (active) |
